Shown are actives, neighbours in structure and some others; about 10% of the full set was active somewhere.
HEK293 tox = HEK 293 cell cytotoxicity | 94,000 compounds, 6.6% hits | HEK 293 viability, ATP luminescence (CellTiter-Glo), 48-72 h | Potency, µM (top dose mostly 115 µM), hits mostly inhibitors; note: nearly all actives have a fitted effect of over 60% in size
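ATP-coupled CellTiter-Glo luminescence served as viability read-out, recorded 10 min after reagent addition at room temperature. HEK 293 cells, 250 cells/well, had been incubated with pintool-transferred compound for 48 or 72 hr at 37 degree Celsius.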
hNpr1 antagonist = blocks ANP-stimulated signaling of human Npr1 receptor | P16066 | HEK293 hNpr1 GloSensor cGMP, ANP-stimulated luminescence | Potency, µM (series often up to 46.3 µM), usual class: inhibitors | 76,000 compounds, 1.6% hits | AID 1347048; calls by dose curve; note: nearly all actives have a fitted effect of over 60% in size
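Compound pre-incubated 30 min at room temperature on GloSensor-loaded HEK293 cells stably carrying hNpr1 and the pGS-40F cGMP biosensor. Stimulation uses hNppA at 0.1 nM final; luminescence is taken at baseline and 20 min post-agonist.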
NIH3T3 tox = cytotoxic compounds in NIH 3T3 cells; Potency, µM (titrated, usually from 96.7 µM), hits mostly inhibitors; NIH 3T3 viability, CellTiter-Glo ATP luminescence, 48-72 h; AID 1345082; 94,000 compounds, 4.3% hits; note: nearly all actives have a fitted effect of over 55% in size
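Cytotoxicity is measured as loss of cellular ATP: NIH 3T3 cells (400/well) are exposed to compound for 48 or 72 hr at 37 °C, then CellTiter-Glo luminescence is imaged after 10 min at room temperature.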
GPT2 inh = inhibitors of human GPT2 alanine aminotransferase | 100,000 compounds, 0.25% hits | Q8TD30 | Potency, µM (doses to about 57.7 µM), usual class: inhibitors | Recombinant GPT2, coupled pyruvate oxidase/HRP Amplex Red fluorescence; note: nearly all actives have a fitted effect of over 60% in size
Target sequence (Q8TD30 whole entry, looked up): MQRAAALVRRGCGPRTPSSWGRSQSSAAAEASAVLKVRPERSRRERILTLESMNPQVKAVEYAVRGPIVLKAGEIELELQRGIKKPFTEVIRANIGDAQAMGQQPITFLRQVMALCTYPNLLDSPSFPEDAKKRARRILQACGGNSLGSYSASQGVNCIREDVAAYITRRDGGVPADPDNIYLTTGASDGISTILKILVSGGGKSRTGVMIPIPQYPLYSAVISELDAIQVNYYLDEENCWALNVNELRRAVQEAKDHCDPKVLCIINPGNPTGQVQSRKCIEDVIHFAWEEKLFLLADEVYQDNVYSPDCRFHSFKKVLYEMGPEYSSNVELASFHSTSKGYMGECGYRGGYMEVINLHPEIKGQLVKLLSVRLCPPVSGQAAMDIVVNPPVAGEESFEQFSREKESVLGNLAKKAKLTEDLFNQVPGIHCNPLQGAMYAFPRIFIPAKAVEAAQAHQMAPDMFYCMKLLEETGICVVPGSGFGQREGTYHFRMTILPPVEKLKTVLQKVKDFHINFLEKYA
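GPT2 10ng/uL, a-KG 250uM, L-Ala 2mM, HEPES pH7.5 + 0.0001% Tween; 30 min RT. Then Amplex mix (PO/HRP/ThPP), 30 min RT dark, fluorescence. AOA 50uM used as positive control.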
FLuc inh = blocks purified firefly luciferase enzyme activity; AID 1347043; Potency, µM (series often up to 115 µM), actives largely listed as inhibitors; 76,000 compounds, 2.5% hits; purified P. pyralis luciferase, luminescence, biochemical; note: nearly all actives have a fitted effect of over 65% in size
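FLuc 10nM, D-luciferin 10uM, ATP 10uM, Mg acetate 10mM, Tris acetate pH 7.5, Tween/BSA; cpd qHTS; enzyme added last; CCD luminescence.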
Numbers stand for hits; 0 = inactive; ? = inconclusive; - = no result given; ! = not confirmed by another sample. Unless noted, calls come from the whole dose curve; as a rule, active = well fitted curve in the direction sought with a large enough effect; inconclusive = small, poorly fitted or top-dose-only effect, or another doubt; inactive = no such curve, though single readings can be large; an effect the other way counts as inactive or inconclusive.

SMILES	HEK293 tox	hNpr1 antagonist	NIH3T3 tox	GPT2 inh	FLuc inh
C=C1C(O[C@@H]2O[C@H](CO)[C@@H](O)[C@H](O)[C@@H]2O)CC2C(C)(C)C(O)CCC2(C)C1CC/C(C)=C\CO (some centres undefined)	-	-	-	0	-
O=c1n(-c2ccc(Cl)cc2)nc2n1CCN(Cc1ccc(F)cc1)C2	39.8µM	-	28.2µM	0	-
O=C(NC1CCc2ccccc21)C1CCN(C(=O)c2ncn3c2COC(c2ccccc2)C3)CC1 (centres undefined)	0	0	0	0	39.8µM
COc1cccc(-c2ccc(C(=O)NCCN[S+](=O)([O-])c3cccc(C(F)(F)F)c3)cc2)c1	32µM	-	?	-	-
CC(=O)Nc1cccc(-c2cc3c(ccn3CC3CCN(C)CC3)c(N3CCOCC3)n2)c1	0	0	?	0	0
Cc1ccc(C(=O)N2[C@@H]3CC[C@H]2CC(NC(=O)c2cnc(C)cn2)C3)cn1 (some centres undefined)	?	0	0	0	0
COC(=O)[C@@H]1Cc2c([nH]c3ccccc23)[C@H]2C[C@@H](NCCO)C[C@@H](c3ccc(F)cc3)N21	28µM	0	28µM	0	0
COC(=O)c1ccc2nc(C[C@@H]3C[C@@H](C(C)C)[C@H](CN(C)C)C=C3C)[nH]c2c1	?	0	71µM	?	0
CC1=C[C@@H](CNC(=O)c2ccccc2)[C@H](C(C)C)C[C@H]1Cc1nc2ccccc2n1C	25.1µM	?	31.6µM	0	0
O=C([C@@H]1CCCN(c2ccc3[nH]c(C4(n5cc(Cl)cn5)CC4)nc3n2)C1)N1CCCC1	-	-	-	0	-
COc1ccccc1-c1ccccc1CN1CCC(C)(NC(C)=O)C1 (centres undefined)	0	0	?	0	0
COc1ccc(CNC(=O)N2CC(Oc3cccc(-c4nc(C)no4)c3)C2)cc1	?	0	?	0	0
COc1cccc(C(=O)NC2CCN(c3nccc(Nc4ccc(C)cc4)n3)CC2)c1	?	-	40µM	0	-
COc1ccc(-c2cccc(C(=O)NCCCc3ccccc3)c2)nn1	79.4µM	-	?	-	-
O=c1n(-c2ccc(C(F)(F)F)cc2)nc2n1CCN(Cc1ccc(C(F)(F)F)cc1)C2	35.5µM!	?	?	?	0
CSc1ccc(-c2cccc(C(=O)NCC(=O)NCc3cccc(C(F)(F)F)c3)c2)cc1	40µM	-	?	0	-
COCCCNC(=O)c1nc2sccn2c1-c1cccc(C#N)c1	0	-	0	?	-
CSc1cccc(NC(=O)Cn2ccn3nc(-c4ccccc4)c(CO)c3c2=O)c1	0	0	0	0	0
CC1Oc2ccc(NC(=O)Cc3ccccc3)cc2CN(Cc2ccc(F)cc2)C1=O (centres undefined)	44.7µM	?	?	?	0
CC(C)C[C@@H]1N[C@H](C(=O)NCc2ccncc2)Cc2cn(Cc3ccncc3)c3cccc1c23	50µM	0	?	0	0
CC(=O)c1cccc(NC(=O)Cn2c(-c3ccc(F)cc3)nc(C)cc2=O)c1	45µM	0	0	0	0
O=S(=O)(NC[C@H]1Cn2c(-c3ccc(F)cc3)cnc2CO1)c1ccc(Cl)cc1	100µM	?	?	0	0
Cc1ccc(-c2cn3c(n2)N(C(=O)c2nc4ncccn4n2)CCC3)cc1	40µM	0	0	0	0
COC(=O)c1ccc(CNC(=O)CN2CCN(c3nccnc3C#N)CC2)o1	0	0	0	0	0
Cc1ccc(CN2C[C@@H]3C(=O)N(Cc4ccc5c(c4)OCO5)C(=O)[C@@H]3C2)cc1C	?	?	?	0	0
SMILES	HEK293 tox	hNpr1 antagonist	NIH3T3 tox	GPT2 inh	FLuc inh
Cc1cc2nc3n(c(=O)c2n1CC(=O)Nc1ccc(F)c(F)c1)CCCC3	?	0	0	0	0
O=C(CN1C(=O)NC(c2ccc(Cl)cc2)C2=C1COC2=O)NCc1ccccc1Cl (centres undefined)	35µM	0	?	0	0
Cc1nn(-c2ccccc2)c2c1C(C(C)C)N(C1CCN(C(=O)Cc3ccccn3)C1)C2=O (centres undefined)	?	-	0	-	-
CCc1[nH]c2c(CNC(=O)C(C)O)cc(C)cc2c1C (centres undefined)	0	0	0	0	0
COCCCNC(=O)c1cnc2cc(C)nn2c1	0	-	0	0	-
Cc1nnc(-c2cc(-c3cccnc3)ccn2)n1C1CCCCC1	0	0	89µM	0	0
O=C(Cn1nc2c(cc1=O)CCCCC2)N1CCN(Cc2ccccc2Cl)CC1	?	0	0	0	0
CN(c1ccccc1)c1ccc2nnc(-c3cc(C(=O)NC4CCC(O)CC4)ccn3)n2n1 (centres undefined)	0	0	?	0	0
COCC1(C(=O)N2CCOC(c3ccc4cc(OC)ccc4c3)C2)CCC1 (centres undefined)	?	0	?	0	20µM
CC(=O)c1cccc(NC(=O)Cn2c(-c3ccccc3)nc(C)cc2=O)c1	?	0	0	0	0
Cc1ccc(OC(=O)N2CCC(Oc3ccc4c(cnn4CCC(=O)O)c3)CC2)cc1	0	0	35µM	0	0
CN1c2cc(C(=O)Nc3cc(F)cc(F)c3)ccc2C(=O)N2CCCCC21 (centres undefined)	?	0	?	0	?
Cc1ccc(-c2cnc([C@@H]3COCCN3C3CCC3)[nH]2)cc1	0	0	0	0	0
Cc1ccc(-n2nc(C)c([C@H]3C=C[C@@H](OC(=O)Nc4ccc(C(C)C)cc4)C3)c2C)cc1Cl	28µM	0	?	0	0
O=C(C[C@@H]1CCNC[C@@H]1Cc1cc(-c2ccccc2)on1)NCc1cccnc1	0	0	0	0	0
COc1ccc(-c2cccc(C(=O)NCC(F)F)c2)nn1	0	-	0	-	-
COC(=O)[C@@H]1Cc2c([nH]c3ccccc23)[C@H]2C[C@@H](NC3CC3)C[C@@H](c3ccc(F)cc3)N21	8.9µM	?	28µM	0	0
COc1cccc(Nc2cc(-c3cccs3)nc3c(C)noc23)c1	100µM	0	79µM	0	0
CC(=O)Nc1ccc(C(=O)N2CCCN(c3cc(-c4ccc(Cl)cc4)[nH]n3)CC2)cc1	?	0	0	0	0
CCCNC(=O)N[C@@H]1C=C(C(=O)N[C@@H](Cc2ccc(OC)cc2)C(N)=O)C[C@@H](O)[C@@H]1O	0	0	0	0	0
COc1ncccc1C(=O)N1CCC(CCC(=O)N2CCC(Cc3ccccc3)CC2)CC1	35µM	?	?	0	0
CC(C)c1nc(-c2ccc(OC3CCN(C(=O)Cc4ccccc4F)C3)cc2)no1 (centres undefined)	35µM	-	?	0	-
O=c1n(-c2ccc([N+](=O)[O-])cc2)nc2n1CCN(Cc1ccc(F)cc1)C2	35µM	?	?	0	0
COC(=O)[C@@H]1Cc2c([nH]c3ccccc23)[C@H]2C[C@@H](N3CCCCC3)C[C@@H](c3ccccc3F)N21	22µM	0	?	0	0
CCCCCC(=O)N1C[C@@H](C(N)=O)[C@@H]2Oc3ccc(Cl)cc3[C@@H]21	?	-	0	-	-

Assay outcomes: PubChem BioAssay, National Center for Advancing Translational Sciences (NCATS)
